Reference: PubChem BioAssay AID1259422 (The Scripps Research Institute Molecular Screening Center, 2018)
Among all 640,000 compounds or so, about 9,300 (1.5%) were called active. Only a selection was taken, and actives are over-represented in it overall. A number with no mark means an inactive call. Rule as the data show it: active = inhibition above about 32%; inactive = the rest.

Experiment: TEAD-YAP interaction inhibition, primary screen, TEAD-YAP interaction inhibitor project, luminescence, HEK-TIYL cells (AID 1259422);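 also: 0% = median of test compound wells and 100% = reference inhibitor wells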
Conditions: TEAD-Gal4/YAP UAS-luciferase luminescence, at 9.12 µM, active compounds read high

| SMILES | inhibition |
| --- | --- |
| O=C(Oc1cccc(NC(=O)c2ccccc2Cl)c1)c1ccc(Br)c(S(=O)(=O)N2CCCCC2)c1 | 41.8% (active) |
| Cc1ccccc1CN1CCN2C(=O)[C@H](Cc3ccc(O)cc3)NC(=O)[C@H]2C1 | 0.18% |
| CCOC(=O)c1cc([N+](=O)[O-])sc1NC(=O)c1cc(Cl)sc1Cl | 1.62% |
| COc1ccc(NC(=O)c2ccco2)cc1NC(=O)c1ccc(-c2ccccc2[N+](=O)[O-])o1 | 34.4% (active) |
| COc1cccc(/C=N/N2CCN(Cc3ccc(C)cc3)CC2)c1 | -0.53% |
| c1cc(Nc2nc(Nc3ccc(N4CCOCC4)cc3)c3ncn(-c4ccsc4)c3n2)ccn1 | -4.11% |
| COc1ccc(CCNC(=O)c2cc(-c3ccccc3OC)n[nH]2)cc1OC | 2.42% |
| CC(=O)c1ccc(OCc2cc(C(=O)NCc3cccc(-n4cccn4)c3)no2)cc1 | -59.7% |
| O=C(c1cc(COc2ccc(F)cc2Cl)on1)N1C[C@@H]2CCC[C@H]1C2 | -37.5% |
| COc1ccc(OCC(=O)Nc2nc3ccc(C)cc3s2)cc1 | -5.48% |
| Cc1ccc(S(=O)(=O)CCc2nnc(NC(=O)c3ccc([N+](=O)[O-])cc3)s2)cc1 | -5.17% |
| O=C1CCC(=O)N1c1ccc(-c2nc3scc(-c4cccs4)c3c(=O)o2)cc1 | -7.68% |
| COc1ccccc1NC1=NC(c2ccc(Cl)cc2)N=C(N)N1 (centres undefined) | 40.4% (active) |
| CC(=O)N1CCc2c(sc(NC(=O)CCS(=O)(=O)c3ccccc3)c2C#N)C1 | 3.65% |
| COc1ccc(OC(C)C(=O)Nc2cccc(Br)c2)cc1 (centres undefined) | 5.3% |
| O=C(Nc1ccc(Oc2ccccc2)cc1)c1ccc2c(=O)n(CCc3ccccc3)c(=S)[nH]c2c1 | 4.57% |
| CCCC(=O)NC(c1ccccc1OC)c1cc([N+](=O)[O-])c2cccnc2c1O (centres undefined) | 20.6% |
| CCOc1cc(C2Nc3ccccc3C(=O)N2c2ccc(OC)cc2)ccc1O (centres undefined) | -26.9% |
| CC1=C(C(=O)NCc2cccs2)C2(CCCCC2)OC1=O | 13.8% |
| CCN(CC)c1ccc(NC(=O)c2ccccc2O)cc1 | -31.2% |

| SMILES | inhibition |
| --- | --- |
| c1nc(Nc2ccc(N3CCOCC3)cc2)cc(N2CCOCC2)n1 | 2.49% |
| CN(CC(=O)N1CCOCC1)c1ncnc2scc(-c3ccc(F)cc3)c12 | 2.08% |
| Cc1cc(C(=O)COC(=O)CCC(=O)c2cccs2)c(C)n1Cc1ccco1 | -6.67% |
| COc1ccc(C2=N/C(=C\c3cc(OC)c(OC)c(OC)c3)C(=O)O2)c(Cl)c1 | -1.56% |
| NC(=O)c1ccc(-c2nc(NCCO)c3ncn(-c4ccsc4)c3n2)cc1 | 18.6% |
| Cc1cc(C)cc(NC(=O)CCCn2c(=S)[nH]c3ccccc3c2=O)c1 | 34.5% (active) |
| CC1(C)Cc2c(c(N3CCOCC3)nc3sc4c(N5CCCCC5)nnnc4c23)CO1 | -1.34% |
| Fc1ccc(Nc2ncnc3c2cnn3-c2ccccc2)cc1 | -36.2% |
| O=C(NCCCNc1ccc([N+](=O)[O-])cc1Cl)c1ccc(Cl)cc1 | 3.65% |
| Nc1nc(SCC(=O)Nc2ccc3c(c2)C(=O)c2ccccc2C3=O)n[nH]1 | -48.4% |
| O=C(Oc1cc(-c2ccc(Cl)cc2)c2oc(=O)sc2c1)c1ccccc1 | -3.66% |
| COc1cc(C(=O)Nc2cccc(-c3cn4ccc(C)cc4n3)c2)cc(OC)c1OC | -17.7% |
| c1ccc(-c2nc3nc(-c4cccs4)cn3nc2-c2ccccc2)cc1 | -28.9% |
| C=CCNC(=O)C1CCCN1S(=O)(=O)c1ccc(Cl)cc1 (centres undefined) | 57.2% (active) |
| Fc1ccc(CSc2nc(NCc3ccccc3)c3ccccc3n2)cc1 | -9.53% |
| CNC(=O)c1ccccc1Nc1cc(Nc2ccc(C(=O)N(C)C)cc2)ncc1C(F)(F)F | 77.1% (active) |
| Cc1ccc(NC(=O)C2CC3CCCN3C23C(=O)Nc2ccccc23)cc1 (centres undefined) | 11.1% |
| COc1ccc(N2CCN(C(=O)COc3ccccc3OC)CC2)cc1 | 1.61% |
| O=C(N/N=C/c1cc(Br)ccc1O)c1cc(-c2cccs2)[nH]n1 | 65.8% (active) |
| CCc1ccc(N/C(N)=N/c2nc(C)cc(C)n2)cc1 | 23.8% |

| SMILES | inhibition |
| --- | --- |
| COc1cc2c(cc1OC)C1CN3CCc4cc(OC)c(OC)cc4C3CN1CC2 (centres undefined) | 5.47% |
| COc1ccc2c(c1)CC(C(=O)Nc1ccc(-c3cn[nH]c3)cc1O[C@H]1CCOC1)CO2 (some centres undefined) | 22.3% |
| c1ccc(CNc2nc3ccccc3n2CCOc2ccccc2)cc1 | -21.7% |
| CCOc1cccc(-c2cc(C(=O)N/N=C/c3ccccc3O)[nH]n2)c1 | -2.87% |
| Cc1[nH]ncc1-c1ccc2nc(NC(=O)C3COc4ccccc4C3)sc2c1 (centres undefined) | 60.2% (active) |
| Cc1ccccc1-n1c(C)cc(/C=C2\NC(=O)NC2=O)c1C | 57.4% (active) |
| COc1cc(C(=O)N/N=C/c2cccs2)ccc1O | 2.59% |
| Oc1c(CN2CCCC2)cc(COCc2ccccc2)c2cccnc12 | 63% (active) |
| Cc1nn(CC(=O)NCc2ccccn2)c(=O)c2ccccc12 | -1.32% |
| CCC(=O)Oc1ccc(OC)cc1C1Oc2nc(SC)nnc2-c2ccccc2N1C(=O)CC (centres undefined) | -5.21% |
| CC1=C(C(=O)Nc2ccc(Cl)cc2)C(c2cccc(Cl)c2)NC(=O)N1 (centres undefined) | 6.92% |
| Cc1c(C2=N/C(=C/c3cccc(Cl)c3Cl)C(=O)O2)cccc1[N+](=O)[O-] | -5.1% |
| COc1ccc(CCNc2ncnc3nc(-c4ccc(C(N)=O)cc4)[nH]c23)cc1 | -4.01% |
| Cc1ccccc1-n1c(SCC(=O)NNC(=O)c2ccco2)nnc1-c1cccnc1 | -12% |
| Cc1cnc(CNc2cc(-c3cncc(-c4ccc(F)cc4)c3)nc(C)n2)cn1 | 33% (active) |
| O=C(Nc1ccc(N2CCC(NCCc3ccco3)CC2)cc1)C1CCCC1 | 56.3% (active) |
| CCOC(=O)C1CCCCN1Cc1cc(Br)ccc1O (centres undefined) | 7.45% |
| CCCOCc1c[nH]c(=O)[nH]c1=O | -4.81% |
| CC(C)=NOC(=O)CCS(=O)(=O)c1nc(-c2cccs2)cc(C(F)(F)F)n1 | -33.7% |
